Growth inhibition data for 21 molecules are collected here from PubChem BioAssay (NCI).

This is part of a sample that, as a whole, favours compounds with a hit. Of some 79,000 tested, about 15% had one in any assay. Unmarked numbers belong to inactive results. Calls of active or inactive are those of the source. No stated cut-off is given here; in the data, active means growth inhibition above about 70%; inactive means the rest.

Assay [1] is described as follows: NCI Yeast Anticancer Drug Screen. Data for the rad50 strain (AID 155).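 Further: 0% = growth of vehicle-only cultures of the same strain.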 Conditions: S. cerevisiae rad50 strain growth inhibition; at 50.0 µM; active compounds read high. The gist of the method:
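Vehicle-treated cultures provide the reference for the growth inhibition reported for compound-exposed, repair-deficient yeast.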

Assay [2] can be described thus: NCI Yeast Anticancer Drug Screen. Data for the mec2-1 strain (AID 157). Conditions: S. cerevisiae mec2-1 strain, at 50.0 µM, active compounds read high. The method in brief:
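Each compound was tested on mec2-1 yeast, a strain altered in DNA damage repair or cell cycle control. Growth inhibition is reported relative to vehicle.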

Assay [3] in a line: NCI Yeast Anticancer Drug Screen. Data for the sgs1 mgt1 strain (AID 161).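 Further: 0% = growth of cultures given vehicle only.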 Conditions: S. cerevisiae sgs1 mgt1 strain, at 50.0 µM, active compounds read high. The gist of the method: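 Inhibition of yeast growth, normalised to vehicle-treated controls, is reported for a strain bearing genetic alterations in DNA damage repair.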
Assay [4] can be described thus: NCI Yeast Anticancer Drug Screen. Data for the cln2 rad14 strain (AID 165).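 Further: 0% = growth equal to vehicle treated cultures.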 Conditions: S. cerevisiae cln2 rad14 strain, at 50.0 µM, active compounds read high. The gist of the method:
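Test compounds were added to cln2 rad14 yeast cultures; inhibition of growth was then determined by comparison with vehicle treatment.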

Assay [5] can be described thus: NCI Yeast Anticancer Drug Screen. Data for the bub3 strain (AID 167). Conditions: S. cerevisiae bub3 mutant strain, at 50.0 µM, active compounds read high. The gist of the method:
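Mutant yeast screening strain plus compound; vehicle-treated cultures serve as the 0% inhibition reference.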

Assay [6] in a line: NCI Yeast Anticancer Drug Screen. Data for the mlh1 rad18 strain (AID 175). Conditions: S. cerevisiae mlh1 rad18 strain growth inhibition; at 50.0 µM; active compounds read high. The method in brief: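 Inhibition values reflect reduced growth of mutant yeast versus vehicle-treated controls following compound exposure; the mutations affect DNA damage repair.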

Consider `NC(=O)CCC(NC(=O)Cc1ccccc1)C(=O)O` (stereo unspecified) (tested in a mixture with another compound), for which the growth inhibition in assay [1] is -4.45%; in assay [2] it was -14.1%; in assay [3] it was 0.25%; in assay [4], -29.9%; in assay [5] it was -9.65%; in assay [6], 8.95%.

Take `CCC1CN1P1(=O)OCC(C)(N)CO1` (stereo unspecified): the growth inhibition in assay [1] was -9.45%; in assay [2] it was 0.7%; in assay [3], -7.35%; in assay [4], 42.6%; in assay [5], -29.1%; in assay [6], -10.6%.

Take `CCOP1(=O)C=C(C)C(Cl)=C(C)C1` (stereo unspecified): the growth inhibition is 26.9% in assay [1]; 8.35% in assay [2]; 11% in assay [3]; -14.3% in assay [4]; 3.05% in assay [5]; 20.9% in assay [6].

Turning to `[C-]#[O+].[C-]#[O+].[C-]#[O+].[Cr].c1ccc([PH+](CC[As](c2ccccc2)c2ccccc2)CC[As](c2ccccc2)c2ccccc2)cc1`, the growth inhibition was 5.45% in assay [1]; -7.65% in assay [2]; 27.7% in assay [3]; 2.6% in assay [4]; 11.1% in assay [5]; 38.9% in assay [6].

Turning to `NC(=O)NC(O)C(Cl)(Cl)Cl` (stereo unspecified), the growth inhibition is -12.1% in assay [1]; -33.9% in assay [2]; -24.9% in assay [3]; -42% in assay [4]; -32.6% in assay [5]; -29.4% in assay [6].

In the case of `CC(C)OP(=O)(OCCCO)C(Cl)Cl` (stereo unspecified), the growth inhibition in assay [1] was 0.35%; in assay [2] it was 17.1%; in assay [3], 1.1%; in assay [4], 2.55%; in assay [5], 3.75%; in assay [6], 0.75%.

As to `CC(C(=O)c1ccccc1)N(C)Cc1ccccc1` (stereo unspecified), the growth inhibition in assay [1] was -27.4%; in assay [2], -2.05%; in assay [3], 6.75%; in assay [4], -36.7%; in assay [5], 42.5%; in assay [6], 17.1%.

On to `Cc1cc(-c2ccccc2)cc(-c2ccccc2)[o+]1`, for which the growth inhibition was 2.3% in assay [1]; -2.55% in assay [2]; 2% in assay [3]; -23% in assay [4]; 1% in assay [5]; 4.25% in assay [6].

For the molecule `[CH3][Hg][O]C(C)=O`, the growth inhibition in assay [1] is 99.5% (active); in assay [2], 99.9% (active); in assay [3] it was 99.7% (active); in assay [4] it was 99.5% (active); in assay [5], 99.7% (active); in assay [6] it was 99.7% (active).

On to `C#CCN(C)C(=O)N(CC#C)N=O`, for which the growth inhibition is 15.2% in assay [1]; -4.95% in assay [2]; 1.75% in assay [3]; -11% in assay [4]; -6.55% in assay [5]; -23.4% in assay [6].

Regarding `COC(=O)CP(=O)(OC)OC`, the growth inhibition in assay [1] is 5.3%; in assay [2] it was -24.1%; in assay [3], 1.8%; in assay [4], -3.15%; in assay [5], 1%; in assay [6], 7.2%.

As to `COC1OOC(OC)c2ccccc2-c2ccccc21` (stereo unspecified), the growth inhibition was -15.3% in assay [1]; -9.7% in assay [2]; 4.1% in assay [3]; -14.1% in assay [4]; 15.5% in assay [5]; 4.15% in assay [6].

`N#CCC(=O)c1ccccc1`: the growth inhibition was 3.3% in assay [1]; 29.9% in assay [2]; -0.25% in assay [3]; -20.7% in assay [4]; -10.9% in assay [5]; 1.4% in assay [6].

For `COc1cc2c(cc1O)CCN[C@H]2C`, the growth inhibition in assay [1] was -1.3%; in assay [2], -25.8%; in assay [3], -0.95%; in assay [4] it was -4.1%; in assay [5], 3.55%; in assay [6], -1.45%.

Turning to `COc1ccccc1CCN`, the growth inhibition in assay [1] was -23.6%; in assay [2] it was -5.9%; in assay [3], -14.1%; in assay [4] it was -14.3%; in assay [5] it was -21.2%; in assay [6], -29.3%.

In the case of `COc1ccc(C2C=C(c3ccc4c(c3)OCO4)Oc3c2c(=O)oc2ccccc32)cc1OC` (stereo unspecified), the growth inhibition in assay [1] is 11.5%; in assay [2], 4.1%; in assay [3] it was 10.1%; in assay [4], 16.4%; in assay [5], 22.7%; in assay [6], 37%.

In the case of `O=C(O)CP(=S)(S)c1ccccc1` (stereo unspecified), the growth inhibition was -28.5% in assay [1]; -32.9% in assay [2]; -26.4% in assay [3]; 2.4% in assay [4]; -27.8% in assay [5]; -39.5% in assay [6].

Regarding `CCOP(=O)(OCC)/C(C#N)=C/c1ccco1`, the growth inhibition in assay [1] was -2.55%; in assay [2] it was -25.4%; in assay [3] it was -9.65%; in assay [4], 21.8%; in assay [5], -16.5%; in assay [6], -21.8%.

`N#CC1OC1c1cccnc1` (stereo unspecified): the growth inhibition is 3.9% in assay [1]; -1.45% in assay [2]; -4.45% in assay [3]; 20.6% in assay [4]; 29.3% in assay [5]; -16.1% in assay [6].

For the molecule `COc1cc(OC)c(SC)cc1CC(C)N` (stereo unspecified), the growth inhibition in assay [1] was -19.2%; in assay [2] it was -0.95%; in assay [3], -3.2%; in assay [4], -16.1%; in assay [5], 21.3%; in assay [6] it was -3.05%.

With `CC(=O)OC(C[N+](=O)[O-])C(Cl)(Cl)Cl` (stereo unspecified), the growth inhibition in assay [1] is 5.7%; in assay [2], 3.25%; in assay [3] it was 2.25%; in assay [4] it was -0.7%; in assay [5] it was 8.4%; in assay [6], 2.95%.
